From PubChem BioAssay (NCATS) come the findings set out here.

The structures appear in SMILES notation. Results filed as inconclusive are left out. Unmarked numbers belong to inactive results. The source made the active and inactive calls. Calls come from the whole dose curve; as a rule, active = well fitted curve in the direction sought with a large enough effect; inconclusive = small, poorly fitted or top-dose-only effect, or another doubt; inactive = no such curve, though single readings can be large; an effect the other way counts as inactive or inconclusive.

One assay concerns KB-3-1. Briefly: Cytotoxic Profiling of Annotated Libraries Using Quantitative High-Throughput Screening (AID 1296008). For max response: % is set by controls: 0 for no effect and ±100 for the full control effect. Note: nearly all actives have a fitted effect of over 60% in size. The settings on record: Five cell lines viability, CellTiter-Glo ATP luminescence, 48-72 h; max response: stronger effect = lower value. Put shortly: (§1)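 Cytotoxicity was measured as CellTiter-Glo ATP luminescence, read after 10 min at room temperature. Compound treatment of the cells lasted 48 or 72 hr at 37 degrees Celsius in a qHTS format.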
For orientation: ATP-based viability assays read luminescence as a measure of living cells.

The test system of the next assay is TAB165. Briefly: qHTS profiling for inhibitors of Plasmodium falciparum proliferation (AID 504749). Note: nearly all actives have a fitted effect of over 60% in size. The note with it: P. falciparum in erythrocytes, SYBR Green DNA, 72 h; series mostly up to 28.7 µM. An outline of the steps:
(§2)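 Three-day growth assay of blood-stage parasites in erythrocytes (0.3% parasitemia, 2.5% hematocrit) at 37 C, 5% CO2, quantified by SYBR Green DNA staining after overnight detergent lysis.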
A general note: In qHTS, concentration-response curves come from the screen itself.

In a further assay the test system is W2. Described as above. The note with it: P. falciparum in erythrocytes, SYBR Green DNA, 72 h; series mostly up to 28.7 µM. An outline of the steps:
as §2

The next assay has as its system NIH3T3. The experiment in a line: Cytotoxic Profiling of Annotated Libraries Using Quantitative High-Throughput Screening (AID 1296008). For max response: % is set by controls: 0 for no effect and ±100 for the full control effect. Note: nearly all actives have a fitted effect of over 60% in size. The note with it: Five cell lines viability, CellTiter-Glo ATP luminescence, 48-72 h; max response: stronger effect = lower value. An outline of the steps:
as §1

In the next assay the test system is MCC-13. The experiment in a line: qHTS assay to identify novel small-molecules to repurpose for Merkel cell carcinoma treatment (AID 1296009). Note: nearly all actives have a fitted effect of over 60% in size. The settings on record: MCC and control cell lines, CellTiter-Glo viability, 72 h; series mostly up to 46 µM. An outline of the steps:
(§3)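 After compound transfer in DMSO, plates were kept 72 hr at 37 degree celsius. Luminescent ATP signal from CellTiter-Glo served as viability measure, normalized against DMSO and no-cell controls.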

A further assay deals with MCC-26. The description is as above. The note with it: MCC and control cell lines, CellTiter-Glo viability, 72 h; series mostly up to 46 µM. Put shortly: as §3
For the next assay, the system named is MKL-1. The description is as above. The settings on record: MCC and control cell lines, CellTiter-Glo viability, 72 h; series mostly up to 46 µM. Put shortly:
as §3

A further assay has as its system MKL-2. The assay is described as above. The note with it: MCC and control cell lines, CellTiter-Glo viability, 72 h; series mostly up to 46 µM. Put shortly:
as §3

In the next assay the test system is UISO. The assay is described as above. The note with it: MCC and control cell lines, CellTiter-Glo viability, 72 h; series mostly up to 46 µM. An outline of the steps:
as §3

Another assay has as its system WaGa. The assay is described as above. The settings on record: MCC and control cell lines, CellTiter-Glo viability, 72 h; series mostly up to 46 µM. An outline of the steps: as §3
A further assay deals with C33A. Briefly: Primary qHTS to identify gynecologic anti-cancer compounds using libraries of approved drugs and bioactive compounds (AID 1345084). Note: nearly all actives have a fitted effect of over 55% in size. The note with it: Gynecologic cancer cell panel viability, ATPlite luminescence, 48 h; series mostly up to 57.5 µM. Put shortly:
(§4)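 ATP-based viability (ATPlite), 1,000 cells/well, 16 h pre-incubation, 48 h compound at 37 C, 5% CO2, 15 min RT before read.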

A further assay deals with CASKI. The description is as above. The settings on record: Gynecologic cancer cell panel viability, ATPlite luminescence, 48 h; series mostly up to 57.5 µM. Put shortly: as §4
In the next assay the test system is Es-2. The assay is described as above. The settings on record: Gynecologic cancer cell panel viability, ATPlite luminescence, 48 h; series mostly up to 57.5 µM. An outline of the steps:
as §4

The subject of assay [1] is HaCat. Briefly: Cytotoxic Profiling of Annotated Libraries Using Quantitative High-Throughput Screening (AID 1296008). For max response: % is set by controls: 0 for no effect and ±100 for the full control effect. Note: nearly all actives have a fitted effect of over 60% in size. The note with it: Five cell lines viability, CellTiter-Glo ATP luminescence, 48-72 h; max response: stronger effect = lower value. Put shortly: as §1
Another assay relates to CAOV3. The experiment in a line: Primary qHTS to identify gynecologic anti-cancer compounds using libraries of approved drugs and bioactive compounds (AID 1345084). Note: nearly all actives have a fitted effect of over 55% in size. The note with it: Gynecologic cancer cell panel viability, ATPlite luminescence, 48 h; series mostly up to 57.5 µM. An outline of the steps: as §4
The test system of assay [2] is HACAT. Briefly: qHTS assay to identify novel small-molecules to repurpose for Merkel cell carcinoma treatment (AID 1296009). Note: nearly all actives have a fitted effect of over 60% in size. The note with it: MCC and control cell lines, CellTiter-Glo viability, 72 h; at 44.8 µM (top of the series) unless noted. Put shortly:
as §3
Potency is the fitted concentration of half-maximal effect.

Regarding `CCCC1O[C@@H]2C[C@H]3[C@@H]4CCC5=CC(=O)C=C[C@]5(C)[C@H]4[C@@H](O)C[C@]3(C)[C@]2(C(=O)CO)O1` (stereo partly drawn), the max response with KB-3-1 is 0.499%.

Turning to `CCCCCCc1ccc(O)cc1O`, the Potency entry in the assay on TAB165, with W2, in the assay on MCC-13, in the assay on MCC-26, in the assay on MKL-1 and in the assay on MKL-2 was “inactive” each time. For the same compound, the Potency result in the assay on UISO, with WaGa, with C33A, in the assay with CASKI and in the assay with Es-2 was “inactive” each time. The figures for the max response with KB-3-1 and in the assay on NIH3T3 were 0.129% and 4.72%, respectively.

For the compound `COc1cc(N)c(Cl)cc1C(=O)NC1CCN(CCCOc2ccc(F)cc2)CC1OC` (stereo not drawn), the results for the max response in the assay on HaCat [1] and in the assay with KB-3-1 were -1.88% and 6.35%, respectively. In addition, the Potency entry in the assay with MCC-13, in the assay on MCC-26, in the assay with MKL-1, with WaGa, in the assay with C33A and in the assay with CAOV3 was “inactive” each time. The Potency result in the assay with CASKI and in the assay with Es-2 was “inactive” in each case.

Take `COc1cc2c(cc1OC)C(=O)C(CC1CCN(Cc3ccccc3)CC1)C2` (stereo not drawn): the max response in the assay with KB-3-1 is 1.75%; in the assay on NIH3T3 it was -17.7%. Moreover, the Potency entry in the assay on MCC-13, with MCC-26, in the assay on MKL-1, in the assay on UISO, in the assay with C33A and in the assay on CASKI was “inactive” in each case. Besides, the Potency entry with Es-2 was “inactive”.

Take `CCCCN1CCCC1C(=O)Nc1c(C)cc(C)cc1C` (stereo not drawn): the Potency entry in the assay on TAB165, in the assay with MCC-13, in the assay with MCC-26, with MKL-1, with MKL-2 and in the assay on UISO was “inactive” throughout. Also, the Potency entry in the assay on WaGa, in the assay with C33A, with CAOV3, in the assay with CASKI and in the assay with Es-2 was “inactive” throughout. Besides, the max response in the assay with KB-3-1 is -0.66%; in the assay on NIH3T3, -4.8%.

In the case of `CCCCCCCCCCCCCCNCCO`, the Potency result in the assay with TAB165, in the assay on MCC-13, in the assay on MCC-26, in the assay with WaGa, in the assay on CASKI and with Es-2 was “inactive” in each case. Besides, the Potency with W2 was 9.53 µM (active). Also, in the assay with KB-3-1, the max response is 5.95%.

Take `O=C(CCN1CCC(c2ccccc2)C1)c1ccc2c(c1)OCCO2` (stereo not drawn): the Potency entry with TAB165, in the assay on W2, in the assay with MCC-26, in the assay on C33A, in the assay with CAOV3 and in the assay on CASKI was “inactive” in each case. Moreover, the Potency result in the assay with Es-2 was “inactive”. Moreover, the call with HaCat [1] and in the assay on HACAT [2] was inactive. Besides, in the assay on KB-3-1, the max response was -5.38%. The Potency with MKL-1 was 2.66 µM (active); in the assay on MKL-2, 0.841 µM (active); with WaGa it was 2.99 µM (active).

As for `CCC(NC(C)C)C(O)c1ccc(O)c(O)c1` (stereo not drawn), the max response with KB-3-1 was -9.53%.

Turning to `CC(C)N=C(N)/N=C(\N)Nc1ccc(Cl)cc1`, the Potency in the assay on W2 is 1.28 µM (active). In addition, the results for the max response with HaCat [1] and in the assay with KB-3-1 were 0.505% and -14.7%, respectively. Moreover, the Potency result in the assay on MCC-13, with MCC-26 and in the assay on MKL-1 was “inactive” throughout.

Consider `CC1=C(C(=O)OC(C)C)C(c2cccc([N+](=O)[O-])c2)C(C(=O)OC2CN(C(c3ccccc3)c3ccccc3)C2)=C(N)N1` (stereo not drawn), for which the Potency is 5.01 µM (active) with TAB165; 5.36 µM (active) with W2; 18.4 µM (active) with KB-3-1; 21.1 µM (active) with MKL-1; 16.8 µM (active) in the assay with MKL-2. Further, the Potency result in the assay with C33A, with CASKI and in the assay on Es-2 was “inactive” throughout.

Consider `CC(C)COC(=O)OCN1C(=O)CN(CCN2CC(=O)N(COC(=O)OCC(C)C)C(=O)C2)CC1=O`, for which the Potency result with TAB165 and with W2 was “inactive” each time. Moreover, the max response with KB-3-1 was 6.86%.

For the compound `CC(=O)O[C@H]1C[C@@H]2CC[C@@H]3[C@H](CC[C@@]4(C)[C@H]3C[C@H]([N+]3(C)CCCCC3)[C@@H]4OC(C)=O)[C@@]2(C)C[C@@H]1[N+]1(C)CCCCC1`, the max response with KB-3-1 was 1.63%.

Take `CC[C@H](C)C(=O)O[C@H]1CCC=C2C=C[C@H](C)[C@H](CC[C@@H]3C[C@@H](O)CC(=O)O3)[C@H]21`: in the assay with KB-3-1, the max response is 3.96%.

Consider `COc1ccc(/C=C/C(=O)c2ccc(OC)cc2OC)cc1`, for which the figures for the Potency in the assay on TAB165, in the assay with W2 and with MKL-2 were 4.47 µM (active), 4.26 µM (active) and 5.31 µM (active), respectively. Besides, the max response with HaCat [1] was -62.6%; with NIH3T3, -18.9%. Further, in the assay with Es-2, the Potency result was “inactive”.

Turning to `CCN(CC)CCOC(=O)C(c1ccccc1)C1CCCCC1` (stereo not drawn), the Potency entry with TAB165, in the assay on MCC-13, in the assay with MCC-26, with MKL-1, in the assay on UISO and in the assay with WaGa was “inactive” throughout. Besides, the Potency result in the assay with C33A, with CAOV3, with CASKI and in the assay with Es-2 was “inactive” in each case. Also, the Potency with W2 was 7.57 µM (active). For the same compound, the call in the assay with HaCat [1] and with HACAT [2] was inactive. Further, the max response with KB-3-1 is -2.77%.

For the compound `Clc1ccc2c(c1)CCc1cccnc1C2=C1CCNCC1`, the figures for the Potency with W2 and in the assay with MKL-2 were 3.38 µM (active) and 26.6 µM (active), respectively. Moreover, the max response in the assay with HaCat [1] is -1.5%; with KB-3-1, -7.06%. The Potency entry in the assay with MCC-13, in the assay with MCC-26, in the assay on C33A and with Es-2 was “inactive” throughout.

As for `CN1CCN(CCCN2c3ccccc3Sc3ccc(S(=O)(=O)N(C)C)cc32)CC1`, the Potency in the assay with TAB165 is 3.98 µM (active); in the assay with W2, 2.03 µM (active). The outcome in the assay with HaCat [1] and in the assay with HACAT [2] was inactive. The max response with KB-3-1 was -2.22%. The Potency entry in the assay on MCC-13, in the assay with MCC-26, with UISO, with C33A, in the assay with CAOV3 and in the assay on CASKI was “inactive” in each case. Also, the Potency result in the assay with Es-2 was “inactive”.

As for `Cc1c(C)n(Cc2ccccc2)c2ccc(C(=O)OCCN(C)C)cc12`, the Potency result with TAB165, in the assay on MCC-13, in the assay on MCC-26, in the assay with MKL-1, in the assay on UISO and in the assay with WaGa was “inactive” each time. For the same compound, the Potency entry in the assay on C33A, in the assay with CASKI and in the assay on Es-2 was “inactive” in each case. Moreover, the compound was called inactive in the assay on HaCat [1] and with HACAT [2]. The max response in the assay with KB-3-1 was 1.73%.

In the case of `CCCCCCCCCCOCC(O)CN` (stereo not drawn), the max response with KB-3-1 is -10.6%. Moreover, the Potency result in the assay with MCC-26 was “inactive”. Also, the Potency was 23.7 µM (active) in the assay with MKL-2 and 31.6 µM (active) in the assay with CAOV3.
